42 compounds from the antibiotic and cytotoxicity screens of Wong et al. (2023) can be followed below.

In all, about 39,000 compounds went through this assay and about 3,300 (8.5%) were called active. The entries come from a sample that favours actives as a whole.

The test system of the test is HepG2. Kind of test: cytotoxicity call (relative viability < 0.9). As to conditions: 10 µM.
In the case of `C[C@]12C(=O)N(CCCCCO)[C@@H]3C(=O)N(c4ccc(Cl)cc4)CC=C[C@]31O[C@@H]1/C=C\CCCOC(=O)[C@H]12`, the cytotoxicity call is “inactive”.

In the case of `Cc1noc(C)c1S(=O)(=O)Nc1ccc2c(c1)CC(=O)N([C@H](C)CO)C[C@@H](C)[C@H](CN(C)C(=O)Nc1ccccc1)O2`, the cytotoxicity call was “inactive”.

Regarding `C[C@H]1CN([C@@H](C)CO)C(=O)c2cc(NC(=O)NC3CCCCC3)ccc2O[C@H]1CN(C)C(=O)Nc1ccc(C(F)(F)F)cc1`, the cytotoxicity call was “inactive”.

For the compound `C[C@@H]1CCCCO[C@H](CN(C)Cc2ccc(C(F)(F)F)cc2)[C@@H](C)CN([C@H](C)CO)C(=O)c2cc(NC(=O)Nc3ccc(F)cc3)ccc2O1`, the cytotoxicity call was “inactive”.

`CC(C)NC(=O)Nc1ccc2c(c1)C(=O)N([C@@H](C)CO)C[C@@H](C)[C@H](CN(C)Cc1ccc(Oc3ccccc3)cc1)O2`: the cytotoxicity call was “inactive”.

Regarding `C[C@@H]1CN([C@H](C)CO)C(=O)Cc2cc(NC(=O)Nc3ccc4c(c3)OCO4)ccc2O[C@H]1CN(C)S(=O)(=O)c1cn(C)cn1`, the cytotoxicity call is “inactive”.

As to `COCCOC(=O)N1C(=O)[C@@]2(c3cc(C#Cc4ccc(OC)cc4)ccc31)[C@H](c1ccc(OCCO)cc1)N1[C@H](c3ccccc3)[C@H](c3ccccc3)OC(=O)[C@H]1[C@@H]2C(=O)NC[C@H](O)c1ccccc1`, the cytotoxicity call was “inactive”.

For the compound `C[C@H]1CN([C@@H](C)CO)S(=O)(=O)c2ccc(-c3ccc(C(=O)N(C)C)cc3)cc2O[C@@H]1CN(C)C(=O)C1CCOCC1`, the cytotoxicity call was “inactive”.

Turning to `N#Cc1ccc(O)c(O)c1`, the cytotoxicity call was “active”.

Consider `COc1ccc([Si](C)(C)[C@H]2[C@H](CC(=O)N(CCO)Cc3ccccc3)O[C@@]3(C(=O)N(Cc4cccc(N5CCOC5=O)c4)c4ccccc43)[C@@H]2C)cc1`, for which the cytotoxicity call was “inactive”.

Consider `C[C@H](CO)N1C[C@H](C)[C@H](CN(C)Cc2ccc(Oc3ccccc3)cc2)Oc2ccc(NC(=O)Cc3cn(C)c4ccccc34)cc2C1=O`, for which the cytotoxicity call is “active”.

Turning to `COCC(=O)Nc1ccc2c(c1)C(=O)N(C)C[C@H](OC)[C@H](C)CN(Cc1ccccc1OC)[C@H](C)CO2`, the cytotoxicity call was “inactive”.

On to `COC(=O)[C@H]1c2cc3c(c(O)c2[C@@H](O[C@@H]2O[C@H](C)[C@H](OC)[C@](C)(OC)[C@@H]2OC)C[C@@]1(C)O)C(=O)c1c(O)cc2c(c1C3=O)O[C@H]1O[C@@]2(C)[C@@H](O)[C@H](N(C)C)[C@@H]1O`, for which the cytotoxicity call is “active”.

On to `C[C@@H]1CN([C@@H](C)CO)C(=O)c2cc(NC(=O)Nc3cccc4ccccc34)ccc2O[C@@H](C)CCCCO[C@H]1CN(C)C(=O)Nc1cccc2ccccc12`, for which the cytotoxicity call is “inactive”.

For the compound `C[C@H]1CN([C@@H](C)CO)C(=O)c2cc(NS(=O)(=O)c3cn(C)cn3)ccc2O[C@H]1CN(C)C(=O)Nc1ccc2c(c1)OCO2`, the cytotoxicity call is “inactive”.

In the case of `C[C@H](CO)N1C[C@H](C)[C@H](CN(C)Cc2ccc(C(=O)O)cc2)Oc2ccc(NS(=O)(=O)c3cn(C)cn3)cc2CC1=O`, the cytotoxicity call is “inactive”.

On to `COc1ccc(S(=O)(=O)Nc2ccc3c(c2)C(=O)N([C@H](C)CO)C[C@@H](C)[C@H](CN(C)Cc2ccc(C(F)(F)F)cc2)OCCCC[C@H](C)O3)cc1`, for which the cytotoxicity call is “inactive”.

Consider `O=c1ccn([C@H]2O[C@H](CO)[C@@H](O)[C@@H]2O)c(=S)[nH]1`, for which the cytotoxicity call was “active”.

As for `C[C@@H]1CN([C@@H](C)CO)C(=O)c2cc(NC(=O)Nc3cccc4ccccc34)ccc2O[C@@H]1CN(C)C(=O)Nc1ccccc1`, the cytotoxicity call is “inactive”.

On to `CC(=O)NCCOc1ccc(C(=O)O)cc1`, for which the cytotoxicity call is “inactive”.

Regarding `COc1ccc(NC(=O)Nc2ccc3c(c2)C(=O)N([C@H](C)CO)C[C@@H](C)[C@H](CN(C)Cc2ccc(Cl)c(Cl)c2)OCCCC[C@@H](C)O3)cc1`, the cytotoxicity call was “active”.

`COCC#Cc1cnc2c(c1)C(=O)N([C@@H](C)CO)C[C@@H](C)[C@H](CN(C)S(=O)(=O)c1cccc(OC)c1)O2`: the cytotoxicity call is “inactive”.

For `Cc1noc(C)c1NC(=O)Nc1ccc2c(c1)C(=O)N([C@@H](C)CO)C[C@H](C)[C@@H](CN(C)C(=O)Cc1ccccc1)OCCCC[C@H](C)O2`, the cytotoxicity call is “inactive”.

For `C=C1C(=O)OC2CC3(C)CCCC(C)C3=CC12` (configuration not stated), the cytotoxicity call is “active”.

Take `COc1ccc(CN(C)C[C@H]2OCCCC[C@H](C)Oc3ccc(NS(=O)(=O)c4ccc(Cl)cc4)cc3C(=O)N([C@H](C)CO)C[C@H]2C)cc1`: the cytotoxicity call is “inactive”.

As to `C[C@H](CO)N1C[C@H](C)[C@@H](CN(C)Cc2ccc(Cl)c(Cl)c2)Oc2ccc(NS(=O)(=O)c3ccccc3)cc2CC1=O`, the cytotoxicity call is “inactive”.

On to `O=C1CN(S(=O)(=O)Cc2ccccc2)C[C@@H]2[C@H](c3ccc(C#Cc4cccc(F)c4)cc3)[C@@H](CO)N12`, for which the cytotoxicity call was “inactive”.

As to `C[C@@H]1CN([C@@H](C)CO)C(=O)c2cccc(NC(=O)c3ccc(-c4nccs4)cc3)c2O[C@H]1CN(C)C(=O)Nc1ccccc1`, the cytotoxicity call is “inactive”.

As to `Cc1ccc(S(=O)(=O)N(C)C[C@@H]2Oc3ccc(NS(C)(=O)=O)cc3CC(=O)N([C@@H](C)CO)C[C@H]2C)cc1`, the cytotoxicity call was “inactive”.

For the compound `COc1ccc(S(=O)(=O)Nc2ccc3c(c2)[C@@H]2C[C@@H](CC(=O)NCC4CC4)O[C@H](CO)[C@@H]2O3)cc1`, the cytotoxicity call is “inactive”.

Consider `C[C@@H]1CN([C@H](C)CO)C(=O)c2c(c3ccccc3n2C)-c2ccccc2CO[C@@H]1CN(C)Cc1ccc(Oc2ccccc2)cc1`, for which the cytotoxicity call was “inactive”.

Turning to `C[C@H](CO)N1C[C@H](C)[C@H](CN(C)Cc2ccc(Oc3ccccc3)cc2)Oc2ccc(NC(=O)Nc3cccc4ccccc34)cc2CC1=O`, the cytotoxicity call is “inactive”.

In the case of `C[C@@H]1CN([C@H](C)CO)C(=O)c2cccc(NS(=O)(=O)c3ccc(F)cc3)c2O[C@H]1CN(C)Cc1ccc(-c2ccccc2)cc1`, the cytotoxicity call was “active”.

For `CNC[C@@H]1CC[C@@H](N)[C@@H](O[C@H]2[C@H](O)[C@@H](O[C@H]3OC[C@](C)(O)[C@H](NC)[C@H]3O)[C@H](N)C[C@@H]2N)O1`, the cytotoxicity call is “inactive”.

Turning to `CCO[C@H]1OC(C(=O)N2CCN(Cc3ccc4c(c3)OCO4)CC2)=C[C@@H](c2ccc(C(F)(F)F)cc2)[C@@H]1CCCOC(=O)NCCCCCC(=O)NO`, the cytotoxicity call is “inactive”.

Consider `CN1C(=O)c2cc(NC(=O)Cc3cccs3)ccc2OC[C@H]2O[C@@H](CC(=O)NCCc3ccncc3)CC[C@H]21`, for which the cytotoxicity call was “inactive”.

For `CCCN(C)C[C@@H]1OCCCC[C@@H](C)Oc2ccc(NC(=O)Nc3ccc(C(F)(F)F)cc3)cc2C(=O)N([C@H](C)CO)C[C@@H]1C`, the cytotoxicity call is “active”.

Take `Cc1cc(C)c2ccc(Cl)nc2n1`: the cytotoxicity call was “inactive”.

`COc1ccc(S(=O)(=O)N2C[C@@H](O)COC[C@H]3O[C@@H](CC(=O)NCc4ccc(Cl)c(Cl)c4)CC[C@@H]32)cc1`: the cytotoxicity call is “active”.

For the compound `Cc1ccc(S(=O)(=O)Nc2ccc3c(c2)C(=O)N([C@@H](C)CO)C[C@@H](C)[C@@H](CN(C)C(=O)Nc2ccc(C(F)(F)F)cc2)OCCCC[C@H](C)O3)cc1`, the cytotoxicity call is “inactive”.

Take `CC(C)NC(=O)N(C)C[C@@H]1Oc2ccc(NS(=O)(=O)c3cn(C)cn3)cc2C(=O)N([C@@H](C)CO)C[C@H]1C`: the cytotoxicity call was “inactive”.

As to `CCOC(=O)c1cc2c(c(-c3cccc(Br)c3)n1)[C@@H](CCOC)N([S@](=O)C(C)(C)C)C2`, the cytotoxicity call is “inactive”.
